# PubChem BioAssay (EPA / NIEHS)
# Inconclusive results are not listed. Active and inactive are the calls of the source. Rule for the calls: active = hit-call score of the fitted dose curve at least 0.9, where 1 is the maximum; inconclusive = response in the unintended direction; inactive = score below 0.9.
# Assays:
# [1] = target: Estrogen receptor (Homo sapiens) (UniProt P03372); experiment: OT_ER_ERaERa_0480: Odyssey Thera (OT) 8-hour HEK293T Protein-Complementation Assay for Estrogen Receptor-alpha/-alpha Homodimer (AID 2283351);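 note: rise in fluorescence from reassembled reporter fragments on ERα LBD homodimer in nucleus or whole cell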
# Estrogen receptor (Homo sapiens), sequence (P03372 whole entry, looked up, the tested form may be a part): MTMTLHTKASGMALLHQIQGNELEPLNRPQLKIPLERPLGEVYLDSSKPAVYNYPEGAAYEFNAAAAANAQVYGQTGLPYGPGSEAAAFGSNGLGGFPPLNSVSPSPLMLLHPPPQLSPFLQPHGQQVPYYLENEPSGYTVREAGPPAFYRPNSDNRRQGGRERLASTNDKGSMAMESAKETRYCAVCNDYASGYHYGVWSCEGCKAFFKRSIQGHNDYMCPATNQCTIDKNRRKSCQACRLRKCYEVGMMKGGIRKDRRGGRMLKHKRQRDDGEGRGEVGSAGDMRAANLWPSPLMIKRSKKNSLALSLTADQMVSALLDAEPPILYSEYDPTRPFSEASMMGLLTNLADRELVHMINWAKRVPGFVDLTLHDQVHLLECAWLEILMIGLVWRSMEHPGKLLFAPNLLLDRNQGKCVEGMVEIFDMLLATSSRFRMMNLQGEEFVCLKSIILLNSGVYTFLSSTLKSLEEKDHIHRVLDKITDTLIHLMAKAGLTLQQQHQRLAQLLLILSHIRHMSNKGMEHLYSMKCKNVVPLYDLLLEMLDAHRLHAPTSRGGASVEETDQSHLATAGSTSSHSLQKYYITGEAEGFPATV
# In short: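 The readout is complementation of fragments fused to the human ER alpha ligand-binding domain (aa 310-547), stably expressed in HEK293T cells. After 8 h of exposure, the increase in nuclear/cytoplasmic fluorescence was measured by laser scanning cytometry and fitted relative to DMSO.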
# [2] = target: T1, Estrogen receptor (Homo sapiens) + Estrogen receptor beta (Homo sapiens) (UniProt P03372+Q92731); experiment: OT_ER_ERaERb_0480: Odyssey Thera (OT) 8-hour HEK293T Protein-Complementation Assay for Estrogen Receptor-alpha/-beta Heterodimer (AID 2283352)
# T1 sequence (P03372 whole entry, looked up, the tested form may be a part): as above
# T1 sequence (Q92731 whole entry, looked up, the tested form may be a part): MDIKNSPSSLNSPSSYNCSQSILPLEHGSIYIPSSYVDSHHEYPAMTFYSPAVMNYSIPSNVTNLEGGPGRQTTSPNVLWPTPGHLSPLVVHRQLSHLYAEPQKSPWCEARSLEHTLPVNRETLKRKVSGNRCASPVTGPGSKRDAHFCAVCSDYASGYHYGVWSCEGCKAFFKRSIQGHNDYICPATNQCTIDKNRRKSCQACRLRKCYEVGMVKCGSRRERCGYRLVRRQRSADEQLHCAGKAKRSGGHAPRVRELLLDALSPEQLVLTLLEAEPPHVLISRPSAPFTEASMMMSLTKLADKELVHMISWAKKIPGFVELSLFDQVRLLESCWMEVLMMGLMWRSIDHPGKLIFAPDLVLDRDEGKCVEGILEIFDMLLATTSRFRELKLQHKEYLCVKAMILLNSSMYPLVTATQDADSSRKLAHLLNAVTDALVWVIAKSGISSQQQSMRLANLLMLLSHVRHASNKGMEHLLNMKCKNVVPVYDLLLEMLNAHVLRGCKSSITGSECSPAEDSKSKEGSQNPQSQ
# In short: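 Fluorescence increase from reconstituted reporter fragments, quantified by laser scanning cytometer, reflects ER-alpha/ER-beta heterodimer formation in human HEK293T cells. Exposure 8 h; positive-direction fitting against DMSO vehicle.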
# [3] = target: T1, Estrogen receptor (Homo sapiens) + Estrogen receptor beta (Homo sapiens); experiment: OT_ER_ERaERb_1440: Odyssey Thera (OT) 24-hour HEK293T Protein-Complementation Assay for Estrogen Receptor-alpha/-beta Homodimer (AID 2283356);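 note: heteromer of ER alpha and ER beta binding domains; hits raise reporter fluorescence and both agonists and antagonists give an increase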
# In short: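 Fragment complementation between ER alpha (310-547) and ER beta (263-489) ligand-binding domains in HEK293T cells; signal read 24 h post-dosing by laser scanning cytometer. Gain of fluorescence relative to DMSO fitted.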
# [4] = target: Estrogen receptor beta (Homo sapiens) (UniProt Q92731); experiment: OT_ER_ERbERb_0480: Odyssey Thera (OT) 8-hour HEK293T Protein-Complementation Assay for Estrogen Receptor-beta/-beta Homodimer (AID 2283357);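 note: active means signal gain over DMSO baseline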
# Estrogen receptor beta (Homo sapiens), sequence (Q92731 whole entry, looked up, the tested form may be a part): as above
# In short: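 Fluorescence intensity, nuclear for agonists and nuclear plus cytoplasmic for antagonists, was quantified by laser scanning cytometry versus vehicle after 8 h treatment. The cells were HEK293T stably carrying ER beta LBD fragment-complementation partners.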
# [5] = target: Nuclear receptor subfamily 1 group I member 2 (Homo sapiens) (UniProt O75469); experiment: NVS_NR_hPXR: NovaScreen (NVS) Nuclear Receptor Binding Assay for human Pregnane X Receptor (PXR) (AID 2283365);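 note: a drop in FRET signal versus DMSO baseline means the compound binds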
# Nuclear receptor subfamily 1 group I member 2 (Homo sapiens), sequence (O75469 whole entry, looked up): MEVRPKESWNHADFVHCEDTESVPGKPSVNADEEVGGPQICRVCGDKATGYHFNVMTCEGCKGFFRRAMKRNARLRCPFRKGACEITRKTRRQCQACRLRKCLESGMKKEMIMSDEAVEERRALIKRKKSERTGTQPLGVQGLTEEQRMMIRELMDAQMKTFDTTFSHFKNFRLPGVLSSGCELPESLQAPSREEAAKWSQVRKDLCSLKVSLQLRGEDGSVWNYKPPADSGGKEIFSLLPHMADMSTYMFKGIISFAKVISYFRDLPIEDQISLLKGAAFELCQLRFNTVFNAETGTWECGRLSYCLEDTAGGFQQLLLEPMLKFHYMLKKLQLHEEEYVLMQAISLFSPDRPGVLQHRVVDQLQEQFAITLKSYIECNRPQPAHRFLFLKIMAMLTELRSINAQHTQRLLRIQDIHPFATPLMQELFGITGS
# In short: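 Human PXR binding measured by TR-FRET in a cell-free format, 2 h exposure. Single-concentration duplicates at 25 uM preceded concentration-response retests of actives; endpoint fitted positively relative to DMSO, loss of signal indicating binding.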
# [6] = target: guinea pig Sigma Receptor, Non-selective Binding, SIGMAR1 (gene 100135589) (UniProt Q60492); experiment: NVS_OR_gSIGMA_NonSelective: NovaScreen (NVS) Nuclear Receptor Binding Assay for guinea pig Sigma Receptor, Non-selective Binding (AID 2283367)
# In short: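 Radioligand displacement on guinea pig brain membranes, read by filter-based scintillation counting 1 h after dosing. Loss of signal versus DMSO; initial duplicate single-point screen at 25 uM, actives followed in concentration series.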
# [7] = target: Norway rat Vesicular Monoamine Transporter (VMAT2), neurotransmitter transporter, Slc18a2 (gene 25549) (UniProt Q01827); experiment: NVS_TR_rVMAT2: NovaScreen (NVS) Transporter Assay for Norway rat Vesicular Monoamine Transporter (VMAT2), neurotransmitter transporter (AID 2283376);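 note: actives lower the bound radioligand signal below the DMSO level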
# In short: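 Radioligand displacement binding on rat forebrain tissue preparation, filter-based scintillation read-out 1 hour after dosing. Primary screen in duplicate at 25 uM, then concentration series for actives; loss of signal versus DMSO.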
# [8] = target: Androgen Receptor/SRC-1 Co-activator, AR (gene 367) (UniProt P10275); experiment: OT_AR_ARSRC1_0960: Odyssey Thera (OT) 16-hour HEK293T Protein-Complementation Assay for Androgen Receptor/SRC-1 Co-activator (AID 2283353);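 note: actives raise the signal above DMSO so potency reflects increased AR and SRC-1 complex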
# Androgen Receptor/SRC-1 Co-activator, AR (gene 367), sequence (P10275 whole entry, looked up, the tested form may be a part): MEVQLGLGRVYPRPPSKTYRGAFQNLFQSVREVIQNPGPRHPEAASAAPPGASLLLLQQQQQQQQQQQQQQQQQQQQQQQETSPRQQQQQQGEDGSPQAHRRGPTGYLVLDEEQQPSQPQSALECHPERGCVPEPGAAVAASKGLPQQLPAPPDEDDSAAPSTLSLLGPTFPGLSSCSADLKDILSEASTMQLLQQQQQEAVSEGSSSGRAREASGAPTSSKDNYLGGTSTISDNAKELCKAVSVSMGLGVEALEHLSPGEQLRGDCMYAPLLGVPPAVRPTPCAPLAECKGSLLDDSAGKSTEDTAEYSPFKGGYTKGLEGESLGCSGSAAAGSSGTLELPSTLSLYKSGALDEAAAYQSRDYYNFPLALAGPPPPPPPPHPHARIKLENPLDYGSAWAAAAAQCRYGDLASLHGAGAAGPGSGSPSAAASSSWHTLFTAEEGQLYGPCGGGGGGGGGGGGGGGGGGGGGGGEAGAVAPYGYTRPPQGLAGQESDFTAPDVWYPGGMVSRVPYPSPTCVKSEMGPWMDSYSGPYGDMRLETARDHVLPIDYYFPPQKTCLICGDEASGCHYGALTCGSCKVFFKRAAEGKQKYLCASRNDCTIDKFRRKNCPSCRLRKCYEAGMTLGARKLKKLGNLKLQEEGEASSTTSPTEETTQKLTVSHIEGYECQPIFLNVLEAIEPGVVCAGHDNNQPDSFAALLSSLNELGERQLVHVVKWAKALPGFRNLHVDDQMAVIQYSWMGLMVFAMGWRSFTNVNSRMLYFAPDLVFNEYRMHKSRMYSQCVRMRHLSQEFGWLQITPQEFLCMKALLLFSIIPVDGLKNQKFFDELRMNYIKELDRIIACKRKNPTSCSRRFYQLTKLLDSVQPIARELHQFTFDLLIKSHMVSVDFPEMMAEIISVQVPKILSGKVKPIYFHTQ
# In short: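 HEK293T cells stably expressing AR and SRC-1 fused to Venus YFP fragments, imaged 16 h after dosing. Nuclear/cytoplasmic fluorescence ratio at 488 nm from at least 400 cells per image; gain of signal relative to DMSO.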
# [9] = target: Androgen Receptor/SRC-1 Co-activator, AR (gene 367) (UniProt P10275); experiment: OT_AR_ARSRC1_0480: Odyssey Thera (OT) 8-hour HEK293T Protein-Complementation Assay for Androgen Receptor/SRC-1 Co-activator (AID 2283354);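 note: hits raise the complementation signal above DMSO so AC50 marks enhancers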
# In short: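 HEK293T cells stably expressing AR and SRC-1 fused to Venus YFP fragments, imaged 8 h after dosing. Complementation fluorescence scored as nuclear/cytoplasmic ratio at 488 nm in at least 400 cells per image; gain fitted versus DMSO.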
# [10] = target: human Thyroid Receptor Alpha (TRa), THRA (gene 7067) (UniProt P10827); experiment: NVS_NR_hTRa_Antagonist: NovaScreen (NVS) Nuclear Receptor Binding Assay for human Thyroid Receptor Alpha Antagonism (TRa) (AID 2283362);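 note: activity is loss of signal relative to DMSO baseline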
# In short: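 Actives from a duplicate 25 uM single-point screen were retested in concentration series. The cell-free antagonist-format binding assay was read by AlphaLISA chemiluminescence at 1 h, scored as signal loss relative to DMSO.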
# [11] = target: Glucocorticoid receptor (Homo sapiens) (UniProt P04150); experiment: NVS_NR_hGR: NovaScreen (NVS) Nuclear Receptor Binding Assay for human Glucocorticoid Receptor (GR) (AID 2283363);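 for AC50: activity is loss of specific radioligand binding signal relative to DMSO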
# In short: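 Cell-free radioligand displacement assay on extracted human GR, read 16 h after dosing by filter-based scintillation counting. Screened in duplicate at 25 uM, then concentration series for actives; loss of signal versus DMSO baseline.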
# [12] = target: rat Androgen Receptor (AR), Ar (gene 24208) (UniProt P15207); experiment: NVS_NR_rAR: NovaScreen (NVS) Nuclear Receptor Binding Assay for rat Androgen Receptor (AR) (AID 2283366)
# rat Androgen Receptor (AR), Ar (gene 24208), sequence (P15207 whole entry, looked up): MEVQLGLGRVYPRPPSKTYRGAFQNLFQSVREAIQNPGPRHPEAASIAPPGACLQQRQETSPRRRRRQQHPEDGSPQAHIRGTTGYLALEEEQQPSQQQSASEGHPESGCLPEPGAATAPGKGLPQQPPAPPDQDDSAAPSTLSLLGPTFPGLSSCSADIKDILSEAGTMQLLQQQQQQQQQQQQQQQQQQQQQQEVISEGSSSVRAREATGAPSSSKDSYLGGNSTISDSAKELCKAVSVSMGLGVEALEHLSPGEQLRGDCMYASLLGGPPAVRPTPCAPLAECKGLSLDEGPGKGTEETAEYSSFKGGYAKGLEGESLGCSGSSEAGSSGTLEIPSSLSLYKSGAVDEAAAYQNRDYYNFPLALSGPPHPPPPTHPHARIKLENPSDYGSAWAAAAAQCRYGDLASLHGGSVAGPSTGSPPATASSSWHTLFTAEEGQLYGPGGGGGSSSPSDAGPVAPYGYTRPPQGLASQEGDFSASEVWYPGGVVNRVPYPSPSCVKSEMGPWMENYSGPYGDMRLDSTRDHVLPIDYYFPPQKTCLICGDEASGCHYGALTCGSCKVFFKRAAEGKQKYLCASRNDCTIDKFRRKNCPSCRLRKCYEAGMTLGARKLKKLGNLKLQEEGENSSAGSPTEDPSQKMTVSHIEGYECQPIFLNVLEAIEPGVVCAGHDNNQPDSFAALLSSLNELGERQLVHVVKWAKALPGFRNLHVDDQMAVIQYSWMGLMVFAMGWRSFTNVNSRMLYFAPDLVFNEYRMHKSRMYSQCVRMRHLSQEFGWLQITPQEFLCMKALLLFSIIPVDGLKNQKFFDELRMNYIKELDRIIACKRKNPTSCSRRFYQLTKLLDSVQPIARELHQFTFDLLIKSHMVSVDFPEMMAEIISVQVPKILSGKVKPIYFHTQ
# In short: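 Cell-free radioligand binding on extracts of prostate from testosterone-pretreated rats, read by filter-based scintillation counting 18 h after dosing. Loss of bound signal fitted positively versus DMSO; primary screen in duplicate at 25 uM, actives followed up in concentration series.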
# [13] = target: Peroxisome proliferator-activated receptor gamma (Homo sapiens) (UniProt P37231); experiment: NVS_NR_hPPARg: NovaScreen (NVS) Nuclear Receptor Binding Assay for human Peroxisome Proliferator-activated Receptor gamma (PPARg) (AID 2283370)
# Peroxisome proliferator-activated receptor gamma (Homo sapiens), sequence (P37231 whole entry, looked up): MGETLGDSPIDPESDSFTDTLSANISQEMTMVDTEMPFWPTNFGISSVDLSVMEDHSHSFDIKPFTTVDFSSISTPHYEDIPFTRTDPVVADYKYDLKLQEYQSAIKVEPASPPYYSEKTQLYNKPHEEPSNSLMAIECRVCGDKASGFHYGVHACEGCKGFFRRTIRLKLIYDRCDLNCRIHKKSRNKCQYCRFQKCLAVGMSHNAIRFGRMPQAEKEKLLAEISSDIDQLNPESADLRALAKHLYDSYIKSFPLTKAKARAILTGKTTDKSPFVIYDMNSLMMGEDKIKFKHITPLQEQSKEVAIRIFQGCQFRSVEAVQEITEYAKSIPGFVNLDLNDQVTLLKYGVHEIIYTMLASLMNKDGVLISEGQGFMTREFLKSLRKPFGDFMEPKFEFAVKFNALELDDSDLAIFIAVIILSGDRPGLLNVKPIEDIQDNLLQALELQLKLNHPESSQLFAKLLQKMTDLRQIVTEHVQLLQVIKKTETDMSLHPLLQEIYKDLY
# In short: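 Fluorescence polarization readout of ligand binding to extracted human PPARg, measured at 2 h. Duplicate single-point screen at 25 uM, then concentration-series retesting; activity defined as signal loss versus DMSO.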
# [14] = target: rat Mineralocorticoid Receptor (MR), Nr3c2 (gene 25672) (UniProt P22199); experiment: NVS_NR_rMR: NovaScreen (NVS) Nuclear Receptor Binding Assay for rat Mineralocorticoid Receptor (MR) (AID 2283355)
# In short: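 Cell-free radioligand binding to mineralocorticoid receptor from adrenalectomized rat brain supernatant, scintillation counting after 24 h. Primary screen in duplicate at 25 uM; actives retested in concentration series. Loss of specific binding versus DMSO.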
# [15] = tested on: guinea pig Dopamine Transporter (DAT), gene 100714898; experiment: NVS_TR_gDAT: NovaScreen (NVS) Transporter Assay for guinea pig Dopamine Transporter (DAT) (AID 2283369);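 note: active compounds lower bound radioligand signal relative to DMSO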
# In short: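 Radioligand displacement on membranes from guinea pig striatum, 2 h exposure, bound label counted by filtration and scintillation. Tested at 25 uM in duplicate, then actives in concentration series to 50 uM; DMSO as negative control.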
# [16] = target: human Dopamine Transporter (DAT), SLC6A3 (gene 6531) (UniProt Q01959); experiment: NVS_TR_hDAT: NovaScreen (NVS) Transporter Assay for human Dopamine Transporter (DAT) (AID 2283374);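 note: activity means loss of bound radioligand signal relative to DMSO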
# In short: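 Cell-free radioligand displacement binding at human DAT, 1 h after dosing, with filtration and scintillation counting. Primary screen in duplicate at 25 uM, actives then in concentration series. Loss of bound signal versus DMSO scored.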
# [17] = target: human Peroxisome Proliferator-activated Receptor alpha (PPARa), PPARA (gene 5465) (UniProt Q07869); experiment: NVS_NR_hPPARa: NovaScreen (NVS) Nuclear Receptor Binding Assay for human Peroxisome Proliferator-activated Receptor alpha (PPARa) (AID 2283359);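 note: activity means loss of TR-FRET signal versus DMSO baseline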
# In short: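 Cell-free TR-FRET binding assay with extracted PPARα protein, read 1 h after dosing. Primary screen in duplicate at 25 uM, with actives retested in concentration series. Loss of signal versus DMSO.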
# [18] = target: Retinoic acid receptor alpha (Homo sapiens) (UniProt P10276); experiment: NVS_NR_hRARa_Agonist: NovaScreen (NVS) Nuclear Receptor Binding Assay for human Retinoic Acid Alpha Receptor Agonism (RAR) (AID 2283361)
# In short: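 Cell-free TR-FRET binding readout with extracted receptor protein, read 2 hours after dosing; gain-of-signal fitted relative to DMSO. Screened in duplicate at 25 uM, actives then run in concentration-response.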
smiles,measurement,setting,value
O=CCCl,outcome,[1],inactive
same,outcome,[2],inactive
same,outcome,[3],inactive
same,outcome,[4],inactive
same,outcome,[5],inactive
CCCCCCCCCCCCN(C)C,outcome,[1],inactive
same,outcome,[2],inactive
same,AC50,[3],73.9 µM (active)
same,AC50,[4],76.5 µM (active)
same,AC50,[6],1.51 µM (active)
same,outcome,[7],inactive
O=S1(=O)OC(c2cc(Br)c(O)c(Br)c2)(c2cc(Br)c(O)c(Br)c2)c2ccccc21,outcome,[1],inactive
same,AC50,[2],15.2 µM (active)
same,outcome,[8],inactive
same,outcome,[9],inactive
same,outcome,[3],inactive
same,AC50,[4],46.5 µM (active)
same,AC50,[10],4.18 µM (active)
same,AC50,[11],0.426 µM (active)
same,AC50,[5],5.92 µM (active)
same,AC50,[12],3.11 µM (active)
same,AC50,[13],2.87 µM (active)
Cc1cc(C(C)(C)c2ccc(O)c(C)c2)ccc1O,outcome,[14],inactive
same,AC50,[11],1.82 µM (active)
same,outcome,[12],inactive
same,AC50,[15],6.35 µM (active)
same,AC50,[16],1.62 µM (active)
C=CC(Cl)CCl (configuration not stated),outcome,[8],inactive
same,outcome,[9],inactive
same,outcome,[4],inactive
same,AC50,[5],5.06 µM (active)
C=CCN=C=S,outcome,[1],inactive
CCN(CCO)CCO,outcome,[1],inactive
same,outcome,[2],inactive
same,outcome,[3],inactive
CC(O)(CS(=O)(=O)c1ccc(F)cc1)C(=O)Nc1ccc(C#N)c(C(F)(F)F)c1 (configuration not stated),outcome,[1],inactive
same,outcome,[2],inactive
same,AC50,[3],5.63 µM (active)
same,outcome,[4],inactive
same,outcome,[11],inactive
same,outcome,[5],inactive
Cc1cc(Cl)ccc1OC(C)C(=O)O (configuration not stated),outcome,[1],inactive
same,outcome,[2],inactive
same,outcome,[3],inactive
same,outcome,[4],inactive
same,outcome,[13],inactive
O=C(O)COc1ccc(Cl)cc1,outcome,[1],inactive
same,outcome,[2],inactive
same,outcome,[3],inactive
Cc1cc(Cl)ccc1OCCCC(=O)O,outcome,[8],inactive
same,outcome,[9],inactive
same,outcome,[4],inactive
O=[N+]([O-])c1ccc(Cl)c([N+](=O)[O-])c1,outcome,[1],inactive
same,AC50,[8],9.86 µM (active)
same,AC50,[9],15 µM (active)
same,outcome,[17],inactive
same,AC50,[11],4.52 µM (active)
same,AC50,[12],3.07 µM (active)
same,outcome,[13],inactive
O=C(N[C@H]1CN2CCC1CC2)c1ccc2c(c1)OCCO2,outcome,[8],inactive
same,outcome,[9],inactive
same,outcome,[4],inactive
same,outcome,[18],inactive
same,outcome,[7],inactive
O=C(NC(=O)c1c(F)cccc1F)Nc1ccc(Cl)cc1,outcome,[1],inactive
same,outcome,[2],inactive
same,outcome,[3],inactive
CN(N=O)C(N)=O,outcome,[4],inactive
CC(=Cc1ccccc1)[N+](=O)[O-],outcome,[1],inactive
same,outcome,[2],inactive
same,AC50,[8],16.7 µM (active)
same,AC50,[9],18 µM (active)
same,outcome,[3],inactive
same,outcome,[4],inactive
same,outcome,[13],inactive
COCCl,outcome,[8],inactive
same,outcome,[4],inactive
same,AC50,[13],4.2 µM (active)
CCOc1ccc(N)cc1,outcome,[1],inactive
same,outcome,[2],inactive
same,outcome,[3],inactive
same,outcome,[4],inactive
